From PubChem BioAssay
Rows were chosen to be rich in hits. Some 2.3% of all compounds tested hit in one or more screens of this group.
Mcl1-Bid inh – Mcl-1/Bid interaction inhibition; inhibition, % at 21.7 µM; AID 1021; 220,000 tested, 0.97% active; TR-FRET Mcl-1/Bid-Dy647 peptide binding, 1536-well; Q07820;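 active = compounds that cut the binding signal by more than half at the single screening dose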;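 note: His-tagged Mcl-1 with europium anti-His antibody binding Bid BH3 peptide; 0% = Mcl-1 plus peptide wells and 100% = peptide-only wells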
Target sequence (Q07820 whole entry, looked up): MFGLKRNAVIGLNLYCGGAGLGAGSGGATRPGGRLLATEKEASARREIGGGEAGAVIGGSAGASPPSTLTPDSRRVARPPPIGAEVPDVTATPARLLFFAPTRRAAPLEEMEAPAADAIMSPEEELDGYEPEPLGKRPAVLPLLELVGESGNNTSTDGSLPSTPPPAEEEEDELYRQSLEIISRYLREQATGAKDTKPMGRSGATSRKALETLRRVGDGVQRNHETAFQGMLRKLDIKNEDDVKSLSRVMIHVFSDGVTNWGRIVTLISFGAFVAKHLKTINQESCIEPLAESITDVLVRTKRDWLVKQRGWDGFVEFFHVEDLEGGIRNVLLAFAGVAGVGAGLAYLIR
MCL1-BIM inh – disrupts human MCL1 binding to BIM-BH3 peptide | Q07820 | GST-MCL1 / FITC-Bim-BH3 fluorescence polarization | inhibition, % at 10.9 µM | 320,000 tested, 0.68% active;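 active = inhibition above the mean inhibition of all tested compounds plus 3 SD, set per campaign, cut at about 40% in these data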;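 note: 0% = DMSO wells and 100% = unlabeled Bim-BH3 peptide control; higher means more loss of mP so more displacement of Bim peptide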
GLD-1 RNA inh – GLD-1-TGE RNA interaction inhibition (C. elegans); purified GLD-1 + fluorescein TGE RNA, fluorescence polarization; 320,000 tested, 0.44% active; inhibition, % at 5.96 µM; AID 2280;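 active = percent inhibition above a per-plate cutoff, the plate mean of test compounds plus 3 SD, cut at about 30% in these data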;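 note: 0% = DMSO wells with GLD-1 and probe and 100% = wells lacking GLD-1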
Bcl-xL primary – Bcl-xL (human) inhibition | Q07817 | GST-Bcl-xL / FITC-Bim BH3 peptide fluorescence polarization | inhibition, % at 10.9 µM | 320,000 tested, 0.7% active | AID 2129;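 active = inhibition above the mean of all tested compounds plus 3 SD, cutoff set per campaign, cut at about 30% in these data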;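 note: 0% = DMSO wells and 100% = unlabeled Bim-BH3 peptide competitor; inhibitors lower millipolarization by displacing the labeled peptide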
Target sequence (Q07817 whole entry, looked up): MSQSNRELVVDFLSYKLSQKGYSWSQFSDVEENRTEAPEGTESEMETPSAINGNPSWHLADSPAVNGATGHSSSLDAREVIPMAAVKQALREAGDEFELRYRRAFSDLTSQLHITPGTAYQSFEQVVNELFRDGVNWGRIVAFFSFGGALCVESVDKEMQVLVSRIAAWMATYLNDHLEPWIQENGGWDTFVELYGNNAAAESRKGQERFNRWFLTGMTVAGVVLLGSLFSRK
Bim-Mcl-1 – disrupts Bim peptide binding to human Mcl-1 | 190,000 tested, 0.1% active | inhibition, % at 10 µM | AID 1009 | Q07820 | Bead-based flow cytometry, Bim peptide-Mcl-1 binding; in the data active = inhibition above about 40%;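 note: 0% = no compound tracer wells and 100% = peptide blocker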
Mcl1-Noxa inh – Mcl-1/Noxa interaction inhibition; AID 1022; Q07820; TR-FRET Mcl-1/Noxa peptide binding, 2 h; 220,000 tested, 1.5% active; inhibition, % at 21.7 µM;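 active = compounds that cut the protein-peptide binding signal by more than 50% relative to plate controls in a single-dose test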;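 note: His-tagged Mcl-1 with rhodamine Noxa BH3 peptide and terbium anti-His antibody; 0% = Mcl-1 plus Noxa peptide wells and 100% = peptide-only wells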
GLD1 RNA confirm – confirmation of C. elegans GLD-1 TGE RNA binding inhibitors | shares compounds with GLD-1 RNA inh | GLD-1/FL-TGE RNA fluorescence polarization, biochemical | inhibition, % at 5.96 µM | 550 tested, 10% active | AID 2459;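 active = average inhibition across triplicates above the hit cutoff set in the primary screen, cut at about 32% in these data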;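 note: 0% = GLD-1 with RNA probe and DMSO and 100% = wells lacking GLD-1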
* = called active by the depositor; x = no result shown.

SMILES	Mcl1-Bid inh	MCL1-BIM inh	GLD-1 RNA inh	Bcl-xL primary	Bim-Mcl-1	Mcl1-Noxa inh	GLD1 RNA confirm
O=C(CN1CCCCCCC1)Nc1cc(Cl)cc(Cl)c1	-20	3	33*	3	-1	-10	3
COc1ccc(-n2nc(C(=O)NCC(=O)N3CCN(c4ccccc4)CC3)c3ccccc3c2=O)cc1OC	x	4	4	3	x	x	x
CC(C)N1CC2=C(OC(N)=C(C#N)C2c2cccnc2)/C(=C/c2cccnc2)C1 (stereo unspecified)	-59	37	39*	45*	2	-9	5
CCc1ccc(-c2nc(CS(=O)CC(=O)NCCCN3CCC(C)CC3)c(C)o2)cc1 (stereo unspecified)	x	0	-4	-7	x	x	x
Cc1c(NC(=O)Nc2ccc(C#N)cc2)c(=O)n(-c2ccccc2)n1C	x	6	4	8	x	x	x
O=C(NCC(c1ccco1)N1CCCC1)c1cccc(S(=O)(=O)N2CCOCC2)c1 (stereo unspecified)	x	6	10	2	x	x	x
Nc1c(-c2cccc([N+](=O)[O-])c2)nc2ccccn12	36	14	32*	6	-3	28	43*
CC(C)[C@H](NC(=O)C1CC(=O)N(c2ccc(F)cc2)C1)C(=O)N1CCCCC1 (stereo partly specified)	x	5	-3	1	x	x	x
CCOc1cccc(=O)c2c(C)n(C)c(C)c12	-78	28	40*	26	0	28	-4
COc1cccc(CNCC(=O)NC(=O)NC2CCCC2)c1	x	x	7	x	x	x	x
CSc1sc(C(=O)NN)c2c1C(O)CCC2 (stereo unspecified)	x	15	1	6	x	x	x
Cc1c(C(=O)OCC(C)C)[nH]c2c1C(=O)CC(c1ccco1)C2 (stereo unspecified)	-14	1	2	-2	-1	2	x
Cc1ccc(CS(=O)(=O)Cc2ccc(C(=O)NC3CC3)o2)cc1	x	5	33*	4	x	x	-8
COc1ccc(C(=O)Nc2ccc(NC(=O)c3cc(OC)c(OC)c(OC)c3)cn2)cc1	x	1	5	5	x	x	x
CCOC(=O)/C=C/COc1ccccc1[N+](=O)[O-]	-34	-3	2	-2	-1	14	x
COc1ccc(N2C(=O)[C@H]3[C@@H](C2=O)C2c4ccccc4C=NN2[C@H]3C(=O)C(C)(C)C)cc1 (stereo partly specified)	-16	4	4	1	x	20	x
COc1ccccc1/C=C/C(C)=O	-6	-1	-28	-4	0	3	x
CCCCN(C(=O)c1ccc([N+](=O)[O-])o1)c1c(N)n(CC(C)C)c(=O)[nH]c1=O	x	39	37*	34*	x	x	65*
O=C(OCC(=O)N1CCN(C(=O)c2ccco2)CC1)c1sc2cc(F)ccc2c1Cl	-3	38	36*	60*	-4	24	-5
CCN(CC(=O)NCCCN1CCOCC1)S(=O)(=O)c1ccc(F)cc1	x	10	-2	4	x	x	x
CC(=O)N/C(=C\c1ccccc1)C(=O)Nc1ccccc1C	-16	7	1	9	0	-2	x
CCOC(=O)CN(C(=O)CNC(=O)c1ccco1)C(C(=O)NC1CCCC1)c1ccccc1OCC (stereo unspecified)	-13	4	14	2	-1	8	x
Cc1c(OC(C)C(=O)NCc2ccncc2)ccc2c3c(c(=O)oc12)CCCC3 (stereo unspecified)	x	-2	3	3	x	x	x
CC1=CC2=NC(=O)/C(=C\c3cccn3CCOc3ccccc3C)C(=N)N2O1	-4	-2	3	1	-3	5	x
COc1ccc(/C=C/C(=O)OCC(=O)NC2CCCCC2C)c(OC)c1 (stereo unspecified)	x	4	1	3	x	x	x
SMILES	Mcl1-Bid inh	MCL1-BIM inh	GLD-1 RNA inh	Bcl-xL primary	Bim-Mcl-1	Mcl1-Noxa inh	GLD1 RNA confirm
COc1ccccc1CNC(=O)COC(=O)c1cc2ccccc2o1	x	x	0	x	x	x	x
Cc1cc2ccccc2n1CCNC(=O)C1CC1	x	23	35*	22	x	x	13
CCOC(=O)c1ccc2ncc(C(=O)OCC)c(NCc3ccco3)c2c1	-11	30	39*	33*	0	13	3
N#CC1=C2N=C(N)c3ccccc3N2C2=C(C(=O)CCC2)C1c1cccc(Cl)c1 (stereo unspecified)	-3	16	48*	21	-4	-6	-1
Cc1cc2cc(CNC(=O)c3ccco3)ccc2n1C	-115	41*	34*	38*	x	8	3
Cc1ccc(-c2cn3cccnc3n2)cc1NC(=O)c1cccs1	-32	3	31*	4	-2	19	-4
O=c1[nH]c2cc3ccccc3cc2nc1C(F)(F)F	-3	14	58*	14	0	3	60*
CCOC(=O)[C@H]1[C@H]2COc3ccc(OC)cc3[C@@H]2N2C(=O)CN(Cc3ccc(Cl)cc3)C(=O)[C@@]12C	x	8	38*	16	x	x	13
COCC(=O)NCc1ccc2c(c1)cc(C)n2C	-9	33	36*	30	-2	2	14
CCCCC1=CC2=C(c3ccco3)C(=O)C(C)(OC(=O)c3ccc(OC)cc3)C(=O)C2=CN1C1CC1 (stereo unspecified)	-144	40*	32*	41*	x	2	12
CC(C)CC1NC(=S)N(C2CCCCC2)C1=O (stereo unspecified)	-62	13	1	2	0	7	x
COC(=O)c1cc2c(-c3ccccc3)cc3ccccn3c-2c1C(=O)OC	-62	48*	31*	36*	0	-10	12
CCCCC1=CC2=C(c3ccco3)C(=O)C(C)(OC(=O)c3ccc(OC)cc3)C(=O)C2=CN1c1ccc(OC)cc1 (stereo unspecified)	-107	32	33*	30*	x	20	4
Nc1cccc2c1C(=O)N(CC(=O)NC13CC4CC(CC(C4)C1)C3)C2=O	-23	32	37*	32*	-2	22	29
O=C(O)c1cc2nc3c(c(C(F)(F)F)n2n1)CCc1ccccc1-3	-25	15	-9	15	1	2	x
Cn1cc(/C=N\O)nc2c(=O)n(-c3ccccc3)c(=O)nc1-2	-35	34	35*	36*	1	16	8
CCOC(=O)c1ccc(S(=O)(=O)Nc2cc(S(=O)(=O)Nc3ccc(OC)cc3)ccc2O)cc1	x	x	0	x	x	x	x
CCOC(=O)C1CCCN(S(=O)(=O)c2ccc(S(=O)(=O)N3CCCC3)cc2)C1 (stereo unspecified)	x	0	38*	-2	x	x	-4
CS(=O)(=O)N(CCC(=O)O)Cc1ccccc1	-2	5	37*	5	-2	-5	-3
O=S(=O)(NCc1ccccc1)c1ccc(Cl)cc1	-18	9	-3	7	-6	-24	x
O=C(COc1ccccc1)NC(=S)Nc1cccc([N+](=O)[O-])c1	-13	14	7	5	-2	5	x
CO/N=C\Cc1oc(=O)c(NC(=O)c2ccccc2)cc1C(=O)OC	-87	34	37*	36*	-1	12	-10
O=C(c1nc[nH]c1C(=O)N1CCN(c2ccccc2)CC1)N1CCN(c2ccccc2)CC1	x	6	-3	5	x	x	x
